Bioassay records (PubChem)
Compounds with a hit are over-represented: about 1.4% of the library has one in this group of screens.
MmCpn inh: inhibitors of Methanococcus maripaludis chaperonin TRiC (MmCpn); 330,000 compounds, 0.031% hits; purified Mm-Cpn ATPase, ADP Transcreener TR-FRET; Potency, µM (highest dose often 76.9 µM), without a hit: top-dose activity, negative = inhibition, actives largely listed as inhibitors; note: potency is the fitted concentration of half-maximal effect; % is set by controls: 0 for no effect and ±100 for the full control effect; nearly all actives have a fitted effect of over 80% in size
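Quantitative HTS used 25 nM Mm-CPN and 10 uM ATP in magnesium/KCl Tris buffer, pH 7.4, with 1 mM DTT. Hydrolysis ran 30 min at 37°C; ADP was read by HTRF.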
S-ASM inh: inhibitors of human secretory acid sphingomyelinase; Potency, µM (doses to about 57.5 µM), for inactives: at the top dose activity change, negative = inhibition, hits mostly inhibitors; P17405; 340,000 compounds, 0.006% hits; placental ASM, HMU-PC fluorogenic substrate, 60 min; note: potency is the fitted concentration of half-maximal effect
Target sequence (P17405 47-631 limits assumed): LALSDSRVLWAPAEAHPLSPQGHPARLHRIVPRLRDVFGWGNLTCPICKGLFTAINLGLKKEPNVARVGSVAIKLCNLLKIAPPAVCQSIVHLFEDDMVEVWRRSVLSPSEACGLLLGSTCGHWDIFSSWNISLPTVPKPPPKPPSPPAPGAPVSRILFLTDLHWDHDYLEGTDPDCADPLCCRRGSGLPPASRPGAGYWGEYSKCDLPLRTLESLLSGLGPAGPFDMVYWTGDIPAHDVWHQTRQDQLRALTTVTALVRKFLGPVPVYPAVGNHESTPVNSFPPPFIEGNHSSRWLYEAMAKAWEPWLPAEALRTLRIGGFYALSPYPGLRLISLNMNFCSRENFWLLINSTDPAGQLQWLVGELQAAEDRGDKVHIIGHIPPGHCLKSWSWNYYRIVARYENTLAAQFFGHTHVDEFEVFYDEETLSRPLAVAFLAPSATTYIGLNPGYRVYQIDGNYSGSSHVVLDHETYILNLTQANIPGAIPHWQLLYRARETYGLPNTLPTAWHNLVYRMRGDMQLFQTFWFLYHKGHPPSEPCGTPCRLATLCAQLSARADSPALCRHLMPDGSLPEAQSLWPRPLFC
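HMU-PC0 cleavage (9 uM final) by human placental ASM, 60 min at 37 °C following 10 min compound exposure at RT; stopped at pH 10, fluorescence Ex 386/Em 447 nm.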
p53 reactivation: re-activators of mutant p53; 320,000 compounds, 0.063% hits; H1299 p53-A138V BP100-luciferase reporter, luminescence, 24 h; Potency, µM (titrated, usually from 92.2 µM), without a hit: at the top dose activity change, positive = activation, most hits filed as activators; AID 504706; note: potency is the fitted concentration of half-maximal effect; % of control where 0% means no effect; nearly all actives have a fitted effect of over 45% in size
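H1299 (p53-null), stable ts p53-A138V + BP100-Luc; 1000 cells/well, Opti-MEM/10% FBS; cpd 4 pt, 1:5; 24 h, 37 deg C, 5% CO2; detection reagent 10 min RT; luminescence.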
CCT modulator: cytosolic chaperonin activity modulation. purified chaperonin ATPase assay, HTRF ADP detection, 30 min. activity change, % (no concentration beside the values), hits read low. 360,000 compounds, 0.3% hits. AID 651819; in the data active = activity change below about -30%; note: % is set by controls: 0 for no effect and ±100 for the full control effect
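TRiC at 40 or 20 nM final (batch-dependent) in 30 mM Tris pH 7.4, 100 mM KCl, 5 mM MgCl2, 1 mM DTT, with compound at single 76 uM and 10 uM ATP, 30 min at 37 deg C. ADP detected by HTRF Transcreener, 665/615 ratio.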
12-LOX inh: inhibitors of human 12S-lipoxygenase ALOX12; Potency, µM (highest dose often 108 µM), inactives show at the top dose activity change, negative = inhibition, most hits filed as inhibitors; P18054; purified 12hLO, xylenol orange hydroperoxide absorbance; AID 1671190; 580,000 compounds, 1.1% hits; note: potency is the fitted concentration of half-maximal effect; % is set by controls: 0 for no effect and ±100 for the full control effect
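Purified human 12hLO at 150 nM in 25 mM Hepes, 0.01% Triton X-100, pH 7.0, preincubated 15 min at room temperature with compound. Reaction started with 40 uM arachidonic acid, 30 min at room temperature. Hydroperoxide measured by Fe-xylenol orange, 573/405 nm absorbance ratio.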
PINK1 expr mod: modulators of PINK1 expression; PINK1 immunofluorescence, high-content cytometry, 24 h; Potency, µM (top dose mostly 76.6 µM), inactives show at the top dose activation (PINK1 increase), most hits filed as activators; 410,000 compounds, 0.2% hits; AID 624263; active = well fitted activation curve with a large enough effect; inconclusive = small, poorly fitted or top-dose-only effect; cell line not stated here; note: potency is the fitted concentration of half-maximal effect; % of control where 0% means no effect; nearly all actives have a fitted effect of over 65% in size
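Stable cell line treated 24 h with compounds at 5 concentrations (CCCP controls), then fixed and immunostained for PINK1 plus nuclear and cell stains; PINK1 immunofluorescence quantified by laser-scanning microplate cytometry.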
Active calls of the source: *; i = inactive; ? = inconclusive; / = no result shown; [ ] = dose if it differs, or a comment. Unless noted, calls come from the whole dose curve; as a rule, active = well fitted curve in the direction sought with a large enough effect; inconclusive = small, poorly fitted or top-dose-only effect, or another doubt; inactive = no such curve, though single readings can be large; an effect the other way counts as inactive or inconclusive.

SMILES	MmCpn inh	S-ASM inh	p53 reactivation	CCT modulator	12-LOX inh	PINK1 expr mod
COc1ccc(CC(=O)NC(C)c2ccco2)cc1 (configuration not stated)	/	/	/	/	-32%	/
c1ccc(C(Nc2ccc3nnnn3n2)c2ccccn2)cc1 (configuration not stated)	/	/	/	/	15%	/
COc1ccc(Nc2ccc([N+](=O)[O-])cn2)cc1	1%	-8%	/	0	28µM*	0%
COc1ccc(-n2nnnc2C(C2CC2)N2CCN(C/C=C/c3ccccc3)CC2)cc1 (configuration not stated)	/	/	/	-4	40µM*	-1%
O=C(OCC(=O)N1CCOCC1)c1cc(-c2ccc(Cl)s2)nc2ccccc12	/	/	/	/	-20%	/
Cc1cccc(OCCCCn2c(C3CC(=O)N(c4ccccc4Cl)C3)nc3ccccc32)c1 (configuration not stated)	/	/	/	/	-14%	0%
N#Cc1c(-c2ccccc2)cc(-c2ccccc2)[nH]c1=O	-2%	i	10%	1	0%	-1%
CN(C)CCCOC(=O)COc1ccccc1	/	/	/	/	-13%	/
Cc1ccc(NC(=O)N2CCCC(C(=O)O)C2)cc1 (configuration not stated)	0%	1%	2%	-43*	8%	3%
O=c1[nH]c2cc(Cl)ccc2n(CCNc2ncc(C(F)(F)F)cc2Cl)c1=O	0%	-1%	-4%	-67*	0%	3%
COc1cccc(NC(=O)CSC2=C(C#N)C(c3ccco3)C3=C(CCCC3=O)N2)c1 (configuration not stated)	-1%	15%	?	0	-14%	5%
N=c1c(S(=O)(=O)c2ccc(Cl)cc2)cc2c(=O)n3ccccc3nc2n1Cc1cccnc1	-1%	14%	3%	1	/	40µM*
CN(C)CCNC(=S)NC(=O)c1ccccc1	/	/	/	/	27%	/
CN1CCN(C(=O)/C(=C/c2cn(S(=O)(=O)N(C)C)c3ccccc23)NC(=O)c2ccccc2)CC1	2%	0%	-12%	-39*	-7%	0%
CCN1C(=O)N[C@@H](c2cccc(C(F)(F)F)c2)C(C(=O)OC)=C1C	/	0%	/	-4	-40%	4%
CO/N=C/C(C#N)c1ncc(C(F)(F)F)cc1Cl (configuration not stated)	1%	-11%	7%	-1	?	13µM*
O=C(NC1CCCC1)N[C@@H]1C[C@H](Cn2cc(C3CC3)nn2)[C@@H](O)[C@H]1O	/	/	/	/	22µM*	/
CCOC(=O)c1ccc(NC(=O)CC2SC(c3cc4ccccc4oc3=O)=NC2=O)cc1 (configuration not stated)	/	/	/	/	-17%	/
CC(=O)Nc1ccc(-c2csc(Nc3cccc(C)n3)n2)cc1	1%	-13%	13%	-4	?	9%
COC(=O)c1ccc(OCC(=O)c2ccccc2OC)cc1	0%	-1%	4%	0	20µM*	-1%
S=c1[nH]c2ccc(Cc3ccc4[nH]c(=S)[nH]c4c3)cc2[nH]1	-21%	5%	-7%	0	45µM*	15%
CCCNC(=O)Cn1c(C)ccc(NC(=O)Nc2ccc(OC)cc2)c1=O	/	/	/	/	-6%	/
CC(=O)NCc1ccc(C(=O)OC/C=C/c2ccccc2)cc1	/	/	/	/	-22%	/
CCn1c(/C=C/c2ccccc2C)nc2ccccc2c1=O	-1%	-7%	2%	-3	-11%	3%
Cc1cc(Br)cn2c(Cc3cccc(Cl)c3)c(-c3ccco3)nc12	/	/	/	-1	?	2%
SMILES	MmCpn inh	S-ASM inh	p53 reactivation	CCT modulator	12-LOX inh	PINK1 expr mod
Cc1n[nH]c(C)c1S(=O)(=O)Nc1ncn(Cc2ccc(Cl)c(Cl)c2)n1	/	/	/	/	-5%	/
Cc1ccc(NC(=S)NCCSc2ccc(Cl)cc2)cc1	4%	-4%	-2%	1	40µM*	0%
Fc1ccc(NC(=S)Nc2ccc(F)c(Cl)c2)cc1Cl	0%	-4%	2%	-2	/	40µM*
S=C(NCc1ccc(Cl)cc1)Nc1ccc(Br)cn1	/	/	/	/	4.5µM*	/
Fc1ccc(Br)cc1/C=N/N1CCN(c2ccccc2)CC1	1%	-3%	16%	-1	0%	3%
CCCCN1C(=O)C(O)=C(C(C)=O)C1c1ccc(OC)cc1OC (configuration not stated)	2%	1%	-9%	-6	8.9µM*	1%
COc1ccccc1C(=O)COC(=O)Cn1[nH]c(=O)c2ccccc2c1=O	1%	1%	2%	-31*	-26%	?
Oc1cc(-c2ccc(N3CCCCC3)nc2)cc2cccnc12	0%	40%	?	/	/	13µM*
O=C(Cc1ccccc1F)N1CCOc2ccc(CN3CCc4ccccc4C3)cc2C1	/	/	/	/	25%	/
Cc1ccc(C(c2sc3nc(-c4ccco4)nn3c2O)N2CCOCC2)cc1 (configuration not stated)	/	/	/	/	14µM*	1%
CCCCC(=O)NC(=S)Nc1cccc(Cl)c1N1CCCCC1	0%	-16%	?	2	35µM*	?
CCN(CC)C(=O)Cc1nc(-c2cccs2)oc1C	/	/	/	/	12%	/
Cn1cnc2c1c(=O)n(CC(=O)NCc1ccccc1OC(F)F)c(=O)n2C	/	/	/	/	-7%	/
Cc1cccnc1NC(=O)c1cc(-c2cccnc2)nc2ccccc12	/	/	/	/	4%	/
COC(=O)c1scc(C#N)c1N/N=C(\C#N)S(=O)(=O)c1ccc(Cl)cc1	0%	-3%	-5%	-1	?	?
COc1ccccc1NC(=S)NCCSc1ccc(Cl)cc1	-1%	4%	6%	0	2%	1%
O=C(Nc1ccccc1)Nc1ccc(Cl)nc1Cl	/	-2%	/	-3	3.2µM*	0%
S=C(NCc1ccccc1)NC1CCCCC1	2%	1%	-1%	0	-29%	1%
Cc1nc2ccccc2n1CC(O)COc1ccccc1F (configuration not stated)	/	/	/	/	8%	/
CC(=O)c1ccc(N2CCN(CC(O)COC(c3ccccc3)c3ccccc3C)CC2)cc1 (configuration not stated)	-2%	-4%	6%	0	0.63µM*	18%
CCOc1ccc(N=C2NN=C(c3cc(C)n(CC4CCCO4)c3C)CS2)cc1 (configuration not stated)	1%	-2%	13%	-22	40µM*	3%
N#Cc1ccc(-c2nc(C3CC(=O)N(c4ccc(F)cc4)C3)no2)cc1 (configuration not stated)	/	/	/	/	10µM*	/
CN(C(=O)CCn1cnc2c1c(=O)n(C)c(=O)n2C)C1CCCC1	/	/	/	/	-4%	/
